{
  "source": "the supplement of paper PMC3545927",
  "biological_target": "furin, P09958",
  "sequence (P09958 whole entry, the tested form may be a part)": "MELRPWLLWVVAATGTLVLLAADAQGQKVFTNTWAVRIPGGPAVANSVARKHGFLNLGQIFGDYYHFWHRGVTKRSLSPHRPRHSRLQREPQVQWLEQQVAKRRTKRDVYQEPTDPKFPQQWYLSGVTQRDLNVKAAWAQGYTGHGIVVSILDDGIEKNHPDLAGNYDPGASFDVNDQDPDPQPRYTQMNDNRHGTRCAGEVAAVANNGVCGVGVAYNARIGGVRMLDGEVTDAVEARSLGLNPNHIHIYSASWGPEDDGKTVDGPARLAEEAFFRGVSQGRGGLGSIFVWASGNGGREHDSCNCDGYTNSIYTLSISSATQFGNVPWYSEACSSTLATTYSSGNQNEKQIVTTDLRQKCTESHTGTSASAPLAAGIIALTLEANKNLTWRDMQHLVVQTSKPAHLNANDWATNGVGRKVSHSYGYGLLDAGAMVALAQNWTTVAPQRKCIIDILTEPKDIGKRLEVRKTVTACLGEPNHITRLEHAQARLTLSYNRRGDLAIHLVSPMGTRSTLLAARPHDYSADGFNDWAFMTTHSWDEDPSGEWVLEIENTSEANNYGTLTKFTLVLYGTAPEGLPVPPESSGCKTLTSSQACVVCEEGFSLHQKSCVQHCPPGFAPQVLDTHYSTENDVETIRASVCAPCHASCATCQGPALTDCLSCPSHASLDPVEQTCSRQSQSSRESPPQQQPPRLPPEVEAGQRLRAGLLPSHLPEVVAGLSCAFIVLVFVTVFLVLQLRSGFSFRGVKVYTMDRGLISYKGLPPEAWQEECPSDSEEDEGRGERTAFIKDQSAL",
  "experiment": "furin cleavage Z-score vs untreated control; higher = more cleavage, active = 3.5 or more, inactive = 1 or less, 8 variable residues between constant flanks",
  "procedure,_shortened": "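Peptides 8 residues long, fused to a cDNA oligonucleotide, were fixed to magnetic beads by the N-terminus and exposed to purified furin. The 0.01 ml reactions contained 50 mM HEPES pH 7.5 with CaCl2 and NaCl at 1:10 enzyme:substrate and ran 7.5, 15 or 30 min. For the cleavage Z-score, log counts of sequenced released DNA were compared with furin-free reactions, lowess-adjusted and scaled by median absolute deviation.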",
  "note": "The other results are listed elsewhere or left out. How many sequences the whole screen found active is unknown.",
  "data": [
    {"sequence": "CAAGVDAETHAGNASASA", "note": "[HC350]", "values": [
      {"measurement": "furin cleavage Z-score", "setting": "7.5 min", "value": "-0.719 (inactive)"},
      {"measurement": "furin cleavage Z-score", "setting": "15 min", "value": "-1.77 (inactive)"},
      {"measurement": "furin cleavage Z-score", "setting": "30 min", "value": "-1.18 (inactive)"}
    ]},
    {"sequence": "CAEVKTSTWVAGNASASA", "note": "[HC2194]", "values": [
      {"measurement": "furin cleavage Z-score", "setting": "7.5 min", "value": "0.637 (inactive)"},
      {"measurement": "furin cleavage Z-score", "setting": "15 min", "value": "-0.239 (inactive)"},
      {"measurement": "furin cleavage Z-score", "setting": "30 min", "value": "-1.95 (inactive)"}
    ]},
    {"sequence": "CAVKAAASKVAGNASASA", "note": "[HC1406]", "values": [
      {"measurement": "furin cleavage Z-score", "setting": "7.5 min", "value": "-0.468 (inactive)"},
      {"measurement": "furin cleavage Z-score", "setting": "15 min", "value": 1.05},
      {"measurement": "furin cleavage Z-score", "setting": "30 min", "value": "-0.785 (inactive)"}
    ]},
    {"sequence": "CAMKARPEKSAGNASASA", "note": "[FS-1139]", "values": [
      {"measurement": "furin cleavage Z-score", "setting": "7.5 min", "value": "0.00638 (inactive)"},
      {"measurement": "furin cleavage Z-score", "setting": "15 min", "value": "-0.792 (inactive)"},
      {"measurement": "furin cleavage Z-score", "setting": "30 min", "value": "-2.08 (inactive)"}
    ]},
    {"sequence": "CAKDSRLSRDAGNASASA", "note": "[FS-1017]", "values": [
      {"measurement": "furin cleavage Z-score", "setting": "7.5 min", "value": "-0.904 (inactive)"},
      {"measurement": "furin cleavage Z-score", "setting": "15 min", "value": "0.551 (inactive)"},
      {"measurement": "furin cleavage Z-score", "setting": "30 min", "value": "0.282 (inactive)"}
    ]},
    {"sequence": "CADIPRYKRMAGNASASA", "note": "[FS-1189]", "values": [
      {"measurement": "furin cleavage Z-score", "setting": "7.5 min", "value": "6.09 (active)"},
      {"measurement": "furin cleavage Z-score", "setting": "15 min", "value": "5.32 (active)"},
      {"measurement": "furin cleavage Z-score", "setting": "30 min", "value": "5.91 (active)"}
    ]},
    {"sequence": "CANNSREKKAAGNASASA", "note": "[FS-1378]", "values": [
      {"measurement": "furin cleavage Z-score", "setting": "7.5 min", "value": "-0.625 (inactive)"},
      {"measurement": "furin cleavage Z-score", "setting": "15 min", "value": "-0.493 (inactive)"},
      {"measurement": "furin cleavage Z-score", "setting": "30 min", "value": "-0.698 (inactive)"}
    ]},
    {"sequence": "CATLSRKKRAAGNASASA", "note": "[FS-567]", "values": [
      {"measurement": "furin cleavage Z-score", "setting": "7.5 min", "value": "9.09 (active)"},
      {"measurement": "furin cleavage Z-score", "setting": "15 min", "value": "8.88 (active)"},
      {"measurement": "furin cleavage Z-score", "setting": "30 min", "value": "6.75 (active)"}
    ]},
    {"sequence": "CAVKARIKRMAGNASASA", "note": "[FS-310]", "values": [
      {"measurement": "furin cleavage Z-score", "setting": "7.5 min", "value": "8.88 (active)"},
      {"measurement": "furin cleavage Z-score", "setting": "15 min", "value": "10.6 (active)"},
      {"measurement": "furin cleavage Z-score", "setting": "30 min", "value": "7.99 (active)"}
    ]},
    {"sequence": "CATLSRKSRDAGNASASA", "note": "[FS-1173]", "values": [
      {"measurement": "furin cleavage Z-score", "setting": "7.5 min", "value": "10.1 (active)"},
      {"measurement": "furin cleavage Z-score", "setting": "15 min", "value": "11.3 (active)"},
      {"measurement": "furin cleavage Z-score", "setting": "30 min", "value": "6.95 (active)"}
    ]},
    {"sequence": "CAKLEVVTSTAGNASASA", "note": "[HC2274]", "values": [
      {"measurement": "furin cleavage Z-score", "setting": "7.5 min", "value": "0.95 (inactive)"},
      {"measurement": "furin cleavage Z-score", "setting": "15 min", "value": "0.175 (inactive)"},
      {"measurement": "furin cleavage Z-score", "setting": "30 min", "value": "-1.42 (inactive)"}
    ]},
    {"sequence": "CAIISKKKRMAGNASASA", "note": "[FS-908]", "values": [
      {"measurement": "furin cleavage Z-score", "setting": "7.5 min", "value": "0.592 (inactive)"},
      {"measurement": "furin cleavage Z-score", "setting": "15 min", "value": "-0.299 (inactive)"},
      {"measurement": "furin cleavage Z-score", "setting": "30 min", "value": 1.14}
    ]},
    {"sequence": "CATNRRPQDVAGNASASA", "note": "[HC168]", "values": [
      {"measurement": "furin cleavage Z-score", "setting": "7.5 min", "value": "-1.65 (inactive)"},
      {"measurement": "furin cleavage Z-score", "setting": "15 min", "value": "-1.52 (inactive)"},
      {"measurement": "furin cleavage Z-score", "setting": "30 min", "value": "0.59 (inactive)"}
    ]},
    {"sequence": "CAGHITGHRMAGNASASA", "note": "[HC316]", "values": [
      {"measurement": "furin cleavage Z-score", "setting": "7.5 min", "value": "0.56 (inactive)"},
      {"measurement": "furin cleavage Z-score", "setting": "15 min", "value": "-0.81 (inactive)"},
      {"measurement": "furin cleavage Z-score", "setting": "30 min", "value": "-0.0561 (inactive)"}
    ]},
    {"sequence": "CATNRRKKRAAGNASASA", "note": "[FS-1174]", "values": [
      {"measurement": "furin cleavage Z-score", "setting": "7.5 min", "value": "8.44 (active)"},
      {"measurement": "furin cleavage Z-score", "setting": "15 min", "value": "7.81 (active)"},
      {"measurement": "furin cleavage Z-score", "setting": "30 min", "value": "8.15 (active)"}
    ]},
    {"sequence": "CAVISRKKRMAGNASASA", "note": "[FS-888]", "values": [
      {"measurement": "furin cleavage Z-score", "setting": "7.5 min", "value": "8.47 (active)"},
      {"measurement": "furin cleavage Z-score", "setting": "15 min", "value": "11.4 (active)"},
      {"measurement": "furin cleavage Z-score", "setting": "30 min", "value": "8.35 (active)"}
    ]},
    {"sequence": "CAADLMGYIPAGNASASA", "note": "[HC226]", "values": [
      {"measurement": "furin cleavage Z-score", "setting": "7.5 min", "value": "-1.64 (inactive)"},
      {"measurement": "furin cleavage Z-score", "setting": "15 min", "value": "-1.67 (inactive)"},
      {"measurement": "furin cleavage Z-score", "setting": "30 min", "value": "0.444 (inactive)"}
    ]},
    {"sequence": "CALKWRFDRSAGNASASA", "note": "[FS-1640]", "values": [
      {"measurement": "furin cleavage Z-score", "setting": "7.5 min", "value": 3.41},
      {"measurement": "furin cleavage Z-score", "setting": "15 min", "value": "4.74 (active)"},
      {"measurement": "furin cleavage Z-score", "setting": "30 min", "value": "4.58 (active)"}
    ]},
    {"sequence": "CALKKRGILSAGNASASA", "note": "[FS-2409]", "values": [
      {"measurement": "furin cleavage Z-score", "setting": "7.5 min", "value": "-1.13 (inactive)"},
      {"measurement": "furin cleavage Z-score", "setting": "15 min", "value": "-2.56 (inactive)"},
      {"measurement": "furin cleavage Z-score", "setting": "30 min", "value": "0.734 (inactive)"}
    ]},
    {"sequence": "CARQGRSHHLAGNASASA", "note": "[FS-2167]", "values": [
      {"measurement": "furin cleavage Z-score", "setting": "7.5 min", "value": "0.537 (inactive)"},
      {"measurement": "furin cleavage Z-score", "setting": "15 min", "value": 1.01},
      {"measurement": "furin cleavage Z-score", "setting": "30 min", "value": 2.02}
    ]},
    {"sequence": "CARQGRFDRSAGNASASA", "note": "[FS-190]", "values": [
      {"measurement": "furin cleavage Z-score", "setting": "7.5 min", "value": "4.75 (active)"},
      {"measurement": "furin cleavage Z-score", "setting": "15 min", "value": "6.18 (active)"},
      {"measurement": "furin cleavage Z-score", "setting": "30 min", "value": "4.85 (active)"}
    ]},
    {"sequence": "CAWKDLLEDNAGNASASA", "note": "[HC1432]", "values": [
      {"measurement": "furin cleavage Z-score", "setting": "7.5 min", "value": "0.826 (inactive)"},
      {"measurement": "furin cleavage Z-score", "setting": "15 min", "value": 1.39},
      {"measurement": "furin cleavage Z-score", "setting": "30 min", "value": "-0.792 (inactive)"}
    ]}
  ]
}
